Assay results published in PubChem BioAssay (NCI).
About 83,000 compounds went through this panel and 20% of them were active in at least one assay; those are over-represented in the sample as a whole.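 Results are percent growth after 48 hours of single-concentration exposure. 100 means growth as in untreated cells, lower positive values show inhibition; negative values down to -100 show cell death.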 Unmarked numbers belong to inactive results. The source made the active and inactive calls. How the source made its calls: active means growth percent below 10; inactive means the rest.

Columns and labels:
Test in all cases: NCI-60 one-dose screen, 48 h (100 = growth as untreated, 0 = no growth, -100 = all killed)
Conditions in all cases: 10 µM unless noted
NCI-H23 lung = system: NCI-H23 lung
NCI-H226 lung = system: NCI-H226 lung
NCI-H322M lung = system: NCI-H322M lung
HOP-62 NSCLC = system: HOP-62 NSCLC
NCI-H460 lung = system: NCI-H460 lung
NCI-H522 lung = system: NCI-H522 lung
A549/ATCC NSCLC = system: A549/ATCC NSCLC
786-0 renal = system: 786-0 renal
COLO 205 colon = system: COLO 205 colon
DU-145 prostate = system: DU-145 prostate
K-562 leukemia = system: K-562 leukemia
MALME-3M melanoma = system: MALME-3M melanoma
MDA-MB-231 breast = system: MDA-MB-231 breast
RXF 393 renal = system: RXF 393 renal
SF-268 CNS = system: SF-268 CNS
SF-295 CNS = system: SF-295 CNS
SF-539 CNS = system: SF-539 CNS
UACC-257 melanoma = system: UACC-257 melanoma
M14 melanoma = system: M14 melanoma

| SMILES | growth (NCI-H23 lung) | growth (NCI-H226 lung) | growth (NCI-H322M lung) | growth (HOP-62 NSCLC) | growth (NCI-H460 lung) | growth (NCI-H522 lung) | growth (A549/ATCC NSCLC) | growth (786-0 renal) | growth (COLO 205 colon) | growth (DU-145 prostate) | growth (K-562 leukemia) | growth (MALME-3M melanoma) | growth (MDA-MB-231 breast) | growth (RXF 393 renal) | growth (SF-268 CNS) | growth (SF-295 CNS) | growth (SF-539 CNS) | growth (UACC-257 melanoma) | growth (M14 melanoma) |
| --- | --- | --- | --- | --- | --- | --- | --- | --- | --- | --- | --- | --- | --- | --- | --- | --- | --- | --- | --- |
| COc1cc(-c2nc3sccn3c2-c2ccnc(S(C)(=O)=O)n2)ccc1F | 92.4% | 94.5% | 89.3% | 108% | 100% | 93.4% | 94.2% | 102% | 114% | 102% | 89.6% | 4.8% (active) | 87% | 84.5% | 100% | 98.6% | 91.5% | 96.1% | 97.9% |
| O=C(CSc1nnc(-c2ccc(Cl)cc2)n1-c1ccccc1)Nc1cccc(Cl)c1 | 49.5% | 46.3% | 55.5% | 104% | 47.9% | 69.8% | 25.7% | 28.1% | 82.1% | 64.6% | 61.9% | 75.9% | 36.3% | 70.8% | 76.1% | 27.2% | 50.9% | 90.4% | 72.8% |
| CCNC(=O)N1CCc2cc(OC)c(OCCc3ccc(OC)c(N)c3)cc2C1c1ccc(C)cc1C (stereo not drawn) | 20% | 42.9% | 40.7% | 26.9% | 2.6% (active) | -30.2% (active) | 9.14% (active) | 13.3% | 13.3% | 16.4% | 15.1% | 62.6% | 15% | 7.54% (active) | 26.1% | 16.1% | 13.6% | 49.1% | 16.5% |
| CCCn1cnc2c(c1=N)C(c1ccc(OC)cc1)c1sc3c(C)cccc3c1O2 (stereo not drawn) | 23.1% | 63.8% | 45.3% | 43.6% | 6.21% (active) | -3.75% (active) | 29.2% | 31.1% | 7.69% (active) | 19.1% | 13% | 57.8% | 27.4% | -5.55% (active) | 39% | -6.82% (active) | -21.6% (active) | 86.7% | 2.53% (active) |
| NS(=O)(=O)c1ccc(-n2cc(-c3cccc(NC(=O)c4ccc(N5CCOCC5)c(C(F)(F)F)c4)c3)nn2)cc1 | 26.3% | 15.5% | 26% | 11.8% | 50.7% | 39.9% | 53.5% | 33.6% | 50.7% | 41.1% | 19.3% | 43.8% | 52% |  | 68.9% | 32.6% | 42.7% | 82.5% | 45.3% |
| Cc1[nH]c(C(=O)Nc2ccccc2OCc2cccc(C(=O)N3CCC[C@@H](N)C3)c2)c(Cl)c1Cl | -80.6% (active) | -67.4% (active) | -94.3% (active) | -60.4% (active) | -73.7% (active) | -66.5% (active) | -77% (active) | -72.6% (active) | -64% (active) | -89.3% (active) | -49.6% (active) | -79.1% (active) | -75.8% (active) | -87.6% (active) | -66.9% (active) | -91.7% (active) | -89.2% (active) | -72.4% (active) | -85.7% (active) |
| COc1ccc(-n2c(SCc3n[nH]c(=S)o3)nc3ccc(Cl)cc3c2=O)cc1 | 99% | 77.6% | 97.6% | 97.2% | 103% | 87.6% | 97.7% | 94.1% | 114% | 96.3% | 99.6% | 95.3% | 94.6% | 89.5% | 92.1% | 97.3% | 91.5% | 102% | 112% |
| C#CCOC(=O)[C@@H]1CCCN1CC#C | 96.7% | 81.2% | 106% | 101% | 87.8% | 96.6% | 80.3% | 87.8% | 88% | 92% | 76.8% |  | 84.6% | 81.7% | 76.9% | 102% | 90.2% | 97.3% |  |
| NC(N)=Nc1ccc(Oc2cccc(Nc3ccc(Cl)cc3)c2)cn1 | 29.1% | 29.6% | -3.11% (active) | -21.3% (active) | -72.6% (active) | -30.1% (active) | 24.8% | 35.4% | -64.4% (active) | -18.1% (active) | -68.5% (active) |  | 10.7% | 1.19% (active) | 41.3% | -75.1% (active) | 73.3% | 28.4% | 42.2% |
| NC(N)=Nc1ccc(Oc2cccc(Oc3ccc(Cl)c(C(F)(F)F)c3)c2)cn1 | -83.5% (active) | -73.4% (active) | -6.46% (active) | -56% (active) | -78.8% (active) | -67.9% (active) | -67.1% (active) | -82% (active) | -68.2% (active) | -91.9% (active) | -54.7% (active) |  | -82.9% (active) | 7.96% (active) | 64.9% | -93.5% (active) | -79.7% (active) | -56% (active) | -84.3% (active) |
| N#Cc1cn(Cc2ccc(Cl)cc2Cl)c(C(=O)c2ccc(Br)cc2)c1N | 93.8% | 75.6% | 95% | 82.6% | 95.9% | 91.2% | 98.2% | 99.1% | 114% | 99.7% | 94.9% |  | 88.2% | 95.8% | 92.7% | 83.7% | 81.4% | 92.1% | 98% |
